Results taken from PubChem BioAssay AID1814 (Broad Institute, 2009).
The whole screen tested about 300,000 compounds, of which about 22,000 (7.3%) were called active. Roughly 2% stayed inconclusive and do not appear here. Rule as the data show it: active = activity score below about -60%; inconclusive = mostly about -28% to -61%; inactive = positive scores. The full list was thinned out, with actives kept by preference.

Assay: Activators via SNCA 5'UTR binding, MLPCN (AID 1814)
Settings: alpha-synuclein 5'UTR reporter, activators screen; hits give low values; tested at 7.5 µM

Activity score, inactive:
Cc1nnc(N/N=C/c2ccccn2)[nH]c1=O 117%
CC1CN/C(=C\C(=O)c2ccc(Br)cc2)C(=O)N1 (stereo not given) 62%
COc1cc(N=Cc2c(O)[nH]c3ccccc23)cc(OC)c1OC 81%
CCN1CCN(c2cc3nc(C)n(Cc4ccccc4)c(=O)c3cc2NC(=O)c2ccccc2F)CC1 65.1%
Cc1cccc(-[n+]2c(-c3cccc(Br)c3)[nH]c3nc4ccccc4nc32)c1 73.9%
Oc1c(CN2CCN(c3ccc(F)cc3)CC2)cc(Cl)c2cccnc12 69.6%
CCCOc1ccc(C(=O)C(CCC(CNCC)C(=O)c2ccc(OCCC)cc2)CNCC)cc1 (stereo not given) 107%
COc1ccc(/C=C2\SC(=S)N(CCCC(=O)NC3CCCC3)C2=O)cc1OC 83.7%
Clc1ccc(-c2cc(-c3ccccn3)on2)c(Cl)c1 108%

Activity score, active:
CCOc1ccc(C2c3[nH]c4ccccc4c3CCN2Cc2cn(CC)nc2C)cc1 (stereo not given) -101%
O=C(CSCc1cccs1)N1CCCC1 -80.2%
Cn1c(CN2CCOCC2)nc2cc(NC(=O)c3ccc(Cl)cc3)ccc21 -163%
COc1ccc(NC(=O)ON=C2c3ccccc3-c3ccccc32)cc1 -102%
Cc1c(Cl)cccc1NC(=O)Nc1ccc(C(=O)N2CCCC2)cc1 -77.6%
S=C(NCCc1ccccc1)Nc1ccccc1 -89.3%
CN1CCN(NC(=O)Nc2ccc(Br)cc2)CC1 -64.9%
Cc1ccccc1NC(=O)CCOc1ccccc1 -74.9%
O=C(NCc1ccco1)c1sc2cccc(F)c2c1Cl -99.4%
COc1ccc(-c2csc(-c3cccs3)n2)cc1OC -154%
C/C(=N\NC(=O)c1nc(C)cc(C)n1)c1ccccc1 -137%
O=C(Nc1cccc(Br)c1)c1ccc2snnc2c1 -93%
Cc1c(C(=O)NC2CCCCC2)oc2ccccc12 -82.5%
CCc1c(C)c2ccc(OC3CCCCC3=O)cc2oc1=O (stereo not given) -133%
O=C(c1cnn2ccccc12)N1CCc2ccccc21 -123%
Cc1cc(/C=C2/SC(=O)N(CC(=O)OC(C)C)C2=O)c(C)n1C -159%
O=C(Nc1nnc(-c2ccccc2F)s1)c1ccccc1F -172%
O=[N+]([O-])c1cccc(/C=N/Nc2ncc(Br)cn2)c1 -194%
Cn1c(=NC(=O)c2ccco2)sc2cccc(F)c21 -151%
Clc1ccc(N/N=C/c2cccs2)nn1 -131%
CCOc1ccc(/C(O)=C2\C(=O)C(=O)N(c3ccc(OC)cc3)C2c2ccccc2[N+](=O)[O-])cc1 (stereo not given) -69.2%
Cc1cccc(NC(=O)COc2ccc(Br)cc2C)n1 -210%
Cc1cccc(C(=O)Nc2ccc(C(=O)/C=C/c3cccs3)cc2)c1 -92.4%
O=C(c1ccccc1)c1ccc(OC(=O)N2CCCC2)cc1 -65.8%
Oc1ccccc1-c1cc(-c2ccc(Cl)cc2)n[nH]1 -126%
COC(=O)c1cc(Cl)c(NC(=O)c2ccco2)cc1OC -96%
COc1cc2ccccc2cc1C(=O)Nc1nc(C)c(C(C)=O)s1 -106%
O=C(Cn1cnc2c(cnn2-c2ccccc2)c1=O)NCc1ccccc1 -148%
NC(=O)Cc1ccc2sc(-c3ccccc3)nc2c1 -98.2%
CCCc1ccc(-c2csc(NC(=O)Cc3cccs3)n2)cc1 -66.4%
CC(C)(C)c1ccc(C(=O)NCc2ccco2)cc1 -180%
COc1ccc(-c2csc(NC(=O)COC(=O)c3ccc(Br)o3)n2)cc1 -106%
Cc1ccc(Nc2nc(-c3ccc(O)cc3O)cs2)nc1 -189%
Cc1cc2oc3ccc(NCCC4CCCN4C)cc3c(=O)c2cc1C (stereo not given) -102%
CN1C2CCC1/C(=C\c1ccccc1Cl)C(=O)/C2=C\c1ccccc1Cl -89%
CCc1ccc2nc3sc(C(=O)Nc4nnc(CC)s4)c(N)c3cc2c1 -71.1%
CN(C)c1nc(=Nc2cccc(Cl)c2)ss1 -64.3%
COCc1cc(C)nc(SCC(=O)Nc2cccc(C)c2)c1C#N -67.6%
O=C(c1cc(COc2ccc(F)cc2F)on1)N1CCOCC1 -124%
COc1cccc(C(=O)Nc2ccc(N3CCCC3)cc2)c1 -189%
CCCCCC(=O)Nc1ccc2oc(-c3ccncc3)nc2c1 -80.2%
Cc1ccc(S(=O)(=O)/N=C(/Nc2ccccn2)c2ccc(Cl)cc2)cc1 -118%
COc1cc(SC)ccc1C(=O)NCCOc1ccccc1Cl -151%
COc1ccc(C(=O)NC(=S)NC2CCCCC2)cc1 -137%
Fc1ccc(-c2csc(-c3ccc(C4SCCS4)cc3)n2)cc1F -125%
O=C(NC(=S)NC1CCCCC1)c1ccc(Cl)cc1 -160%
O=C(Nc1ccc2oc(-c3ccc4ccccc4c3)nc2c1)c1cccs1 -233%
Cc1noc(C)c1CCC(=O)N1CCCC(CO)(Cc2ccccc2)C1 (stereo not given) -110%
O=C(Nc1ccc2c(c1)CCC2)c1ccc(Br)s1 -159%
COc1ccc(CCn2c(=N)c(C(=O)NCc3ccco3)cc3c(=O)n4cccc(C)c4nc32)cc1 -87.1%
O=c1c2c(-c3ccccc3)ccnc2[nH]n1-c1ccccc1 -127%
Cc1ccc(-n2ncc3c2ncn2nc(-c4ccco4)nc32)c(C)c1 -88.8%
Cc1nn(CCOc2ccccc2)c(=O)n1-c1ccccc1F -99.2%
CC(=C/c1ccccc1)/C=N/NC(=O)c1cc(C)oc1C -125%
COC(=O)c1c(NC(=O)c2ccccc2F)sc2c1C(C(=O)OC)CC2 (stereo not given) -72.4%
CCOC(=O)c1cc2n(c1C)-c1ccccc1C2=O -108%
CCOC(=O)c1ccc(NC(=O)Cc2cccs2)cc1 -126%
Cc1ccc(OCc2nc3ccccc3n2C)cc1 -109%
NC(=O)Nc1ccccc1C(=O)NCCc1ccccc1 -90.2%
CC(C)(C)C(=O)c1cnc(Nc2ccccc2)s1 -123%
Cc1cccc(N=C2NN=C(c3c[nH]c4ccccc34)CS2)c1 -102%
Cc1ccc(OC(=O)c2c(C)nn(-c3ccccc3)c2C)cc1 -131%
CC(Sc1nc2cc(Cl)ccc2s1)C(=O)Nc1ccc2c(c1)OCO2 (stereo not given) -117%
CC(=O)Nc1ccccc1C(=O)C(=O)Nc1ccc(F)cc1 -64.9%
Cc1cccc(C(=O)OC(C)CN2CCN(C)CC2)c1 (stereo not given) -64.7%
Cc1ccc(NC(=O)c2ccn(C(=O)Nc3ccccc3)n2)c(C)c1 -69.3%
COC(=O)c1sc(N2CCN(Cc3ccccc3)CC2)nc1N -67.9%
COc1cc(/C=C(\C#N)c2nc3ccccc3[nH]2)ccc1O -152%
Cc1cccc(-c2noc(-c3ccc(F)cc3)n2)c1 -101%
COc1ccc(C(=O)NC2=NCCS2)c(OC)c1 -111%
Cc1ccccc1-n1c(C)cc(/C=C2\NC(=O)NC2=O)c1C -131%
O=c1oc2ccccc2cc1-c1csc(Nc2ccc(O)cc2)n1 -171%
CSc1nc2ccc(NC(=O)c3c(F)cccc3F)cc2s1 -166%
O=C(OCC(=O)c1c[nH]c2ccccc12)c1cccc(O)c1 -220%
CCOc1ccc(NC(=O)Nc2cc(C)on2)cc1 -128%
COc1ccc(C(=O)Cc2cnn(-c3ccccc3)c2)c(O)c1 -147%
O=C(Nc1ccccc1)Nc1ccc(C(F)(F)F)cn1 -120%
Fc1ccc2nc(N3CCCCC3)sc2c1 -129%
COc1ccc(C(=O)CCc2ccccc2O)c(OC)c1 -128%
COc1ccc(C(=S)Nc2ccccc2)cc1 -134%
COc1ccc(NC(=O)c2ccc(OC)cc2)cc1 -63%
CC(C)c1ccc(C(=O)NCCCc2ccccc2)cc1 -150%
COC(=O)c1ccc(NC(=O)Nc2ccc(C)cc2)cc1 -81.9%
Cc1ccc(O)c(CNc2nc3ccccc3[nH]2)c1 -69.9%
O=C(NCCc1c[nH]c2ccccc12)c1cc2ccccc2oc1=O -188%
CC(/C=N/NC(=O)c1cc(-c2ccc3ccccc3c2)n[nH]1)=C\c1ccco1 -220%
Cc1cc(SCC(=O)NCCN2C(=O)CSC2=O)nc2ccccc12 -74.6%
Cc1nonc1NC(=O)c1oc2ccccc2c1C -127%
O=[N+]([O-])c1ccc2oc(-c3cccc(O)c3)nc2c1 -91.7%
CCc1ccc(NC(=O)N2CCc3ccccc3C2)cc1 -68.2%
CCCCOc1ccc(CSC(=N)N)cc1[N+](=O)[O-] -91.9%
Cc1cc(NC(=O)c2ccccc2C)no1 -104%
O=C(Nc1cccc2ccccc12)c1onc2c1CCCC2 -204%
O=C(N/N=C/C=C/c1ccco1)c1cccs1 -86.4%
CCNC(=O)CSc1nc(-c2ccccc2)cs1 -105%
O=C(Cc1ccccc1)NCc1ccc(F)cc1 -66.4%
